# Source: PubChem BioAssay (NCI)
# About 83,000 compounds went through this panel and 20% of them were active in at least one assay; those are over-represented in the sample as a whole.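 48-hour exposure, single concentration, 96-well plates; percent growth endpoint where 0 means no net growth. Active: below 10.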 A number with no mark means an inactive call. Calls of active or inactive are those of the source.
# System: LOX IMVI melanoma
# Test: NCI-60 one-dose screen, 48 h (100 = growth as untreated, 0 = no growth, -100 = all killed)
# Conditions: 10 µM unless noted
row,SMILES,growth
1,CC1=C(CNO)C2=C(C)C3(CC3)[C@@](C)(O)C(=O)C2=C1,52.8%
2,COc1ccc(O)c(CNC(=O)CN2CCCC2=O)c1,99.4%
3,CN1CCCCC1C(C)(O)c1ccccc1 (centres undefined),99%
4,COC(=O)CC[C@H](Cc1ccccc1)NC(=O)c1csc([C@@H](C[C@H](C(C)C)N(C)C(=O)[C@@H](NC(=O)[C@H]2CCCCN2C)C(C)C)OC(C)=O)n1,29.3%
5,COc1ccc(N(CC(=O)NCCC[Te]c2ccccc2)C(=O)CNC(=O)OC(C)(C)C)cc1,17.6%
6,COC(=O)[C@@H](C)C[C@H](Cc1ccccc1)NC(=O)c1csc([C@@H](C[C@H](C(C)C)N(C)C(=O)[C@@H](NC(=O)[C@H]2CCCCN2C)C(C)C)OC(C)=O)n1,14.2%
7,COC1OC(CO)C(O)C(O)[CH]1[Hg][O]C(C)=O (centres undefined),82.3%
8,CC12CC=CCC1CCC1C2CCC2(C)C(c3ccc(=O)oc3)CCC12O (centres undefined),-78% (active)
9,O=C1C2CC=CCC2C(=O)N1SC(Cl)(Cl)Cl (centres undefined),78.6%
10,CCOC(=O)[C@@H](C)C[C@H](Cc1ccccc1)NC(=O)c1nc([C@@H](C[C@H](C(C)C)N(C)C(=O)[C@@H](NC(=O)[C@H]2CCCCN2C)C(C)C)OC(C)=O)sc1CCOCc1ccccc1,-54.4% (active)
11,COP(=S)(N1CC1)N1CC1,104%
12,COC(=O)[C@@H](C)C[C@H](Cc1ccccc1)NC(=O)c1nc([C@@H](C[C@H](C(C)C)N(C)C(=O)[C@@H](NC(=O)[C@H]2CCCCN2C)C(C)C)OC(C)=O)sc1C(C)C,9.2% (active)
13,COC(=O)[C@@]1(O)C[C@H]2O[C@]1(C)n1c3ccccc3c3c4c(c5c6ccccc6n2c5c31)C(=O)NC4,-69.2% (active)
14,N/C(=N\N=C\c1ccc(-c2ccccc2)cc1)N[N+](=O)[O-],41.9%
15,COc1ccc([As]=[As]c2ccc(OC)c(NCS(=O)(=O)O)c2)cc1NCS(=O)(=O)O (centres undefined),5.45% (active)
16,C1CCC([PH+](C2CCCCC2)C2CCCCC2[PH+](C2CCCCC2)C2CCCCC2)CC1.O=C(C1[CH-]CCCC1)C1CCCC[N-]1.[Au] (centres undefined),-95.9% (active)
17,O=P1(NCCCl)OCCCN1CCCl (centres undefined),99.8%

row,SMILES,growth
1,O=C([O][Hg][c]1ccccc1)c1ccccc1,-80.3% (active)
2,CC(CO)NC1CCCCC1 (centres undefined),94.3%
3,C[C@@]12CC=C3c4nc(Nc5cccc(O)c5)sc4CC[C@]3(C)[C@H]1CC[C@]1(C)C(=O)CC[C@@H]21,-52.7% (active)
4,COC(=O)[C@@H](C)C[C@H](Cc1ccccc1)NC(=O)c1csc([C@@H](C[C@H](C(C)C)N(C)C(=O)[C@@H](NC(=O)[C@H]2CCCCN2C)c2ccc(F)cc2)OC(C)=O)n1,7.62% (active)
5,OCCCCCNC1CCCCC1,101%
6,COc1cc(/C=C/[N+](=O)[O-])c([N+](=O)[O-])cc1OC,-68.1% (active)
7,NC(CCl)CCl,106%
8,O=[N+]([O-])CC(c1ccccc1Cl)c1c(-c2ccccc2)[nH]c2ccccc12 (centres undefined),33.4%
9,C#Cc1ccc2c(c1)C(c1ccccc1)=NCC(=O)N2C,44.4%
10,CN(C)C(=O)Oc1ccccc1,92.4%
11,OCCNC(Cc1ccccc1)c1ccc2c(c1)OCO2 (centres undefined),93.5%
12,Nc1ccc2c(c1)Cc1cc(Br)ccc1-2,94.2%
13,C#Cc1ccc2c(c1)C(c1ccccc1F)=NCC(=O)N2C,47.5%
14,O=C([O][Hg][CH2]C1OCCOC1[CH2][Hg][O]C(=O)c1ccccc1)c1ccccc1 (centres undefined),-92.7% (active)
15,C[C@@H]1O[C@@H](O[C@H]2C[C@@H](O)[C@]3(CO)C4C(CC[C@]3(O)C2)[C@@]2(O)CC[C@H](C3=CC(=O)OC3)[C@@]2(C)C[C@H]4O)[C@H](O)[C@H](O)[C@H]1O (some centres undefined),-88.2% (active)
16,CC1=C(CN)C2=C(C)C3(CC3)[C@@](C)(O)C(=O)C2=C1,91.6%
17,COC(C(=O)[C@@H](O)[C@@H](C)O)[C@@H]1Cc2cc3cc(O[C@H]4C[C@@H](O[C@H]5C[C@@H](O)[C@H](O)C(C)O5)[C@H](O)C(C)O4)c(C)c(O)c3c(O)c2C(=O)[C@H]1O[C@H]1C[C@@H](O[C@H]2C[C@@H](O[C@H]3C[C@@H](O)[C@@H](O)C(C)O3)[C@@H](O)C(C)O2)[C@H](O)C(C)O1 (some centres undefined),-10.6% (active)
